# The list is not random: actives were taken first. Their share in the collection is about 12%.
# INS promoter inh = inhibitors of insulin promoter-driven GFP, primary screen, imaging, TRM-6 cells (human fetal islet line), eGFP reporter, cell count | reporter expression induced with tamoxifen | inhibition, % at 2 µM | hit rate 0.9% among 130,000;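 active = inhibition above the mean plus 3 SD, with well images judged a real hit on visual review, cut at about 60% in these data, passing the limit was not always enough; inconclusive = inhibition over the cutoff but images rejected on review; inactive = inhibition not above the cutoff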
# Cl transport mod = KCC2 cotransporter modulators, thallium flux, primary screen, cell-based, HEK293 KCC2, FluoZin-2 fluorescence, MLSMR | Solute carrier family 12 member 5 (Homo sapiens), Q9H2X9 | KCC2 cells, thallium flux FluoZin-2 fluorescence | B-score of Tl+ flux slope (higher = more flux/activation; lower = inhibition) at 10 µM | hit rate 2.2% among 190,000 | AID 1456, 2008;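 active = thallium flux slope and its plate-corrected score both differing from the plate sample mean at a set confidence after two filtering rounds, in either direction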;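 note: slope of fluorescence scaled to starting intensity during 10 to 20 s after thallium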
# L major viab = Leishmania major promastigote growth inhibition, primary screen; Leishmania major promastigotes, resazurin fluorescence viability; inhibition, % at 10 µM; hit rate 9% among 200,000; AID 1063, 2008; in the data active = inhibition above about 50%;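 note: promastigotes grown with compound for 44 hours at 28 °C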
# Ins promoter up = insulin promoter activators in MIN6 cells, imaging, high-content screening, mouse beta cells; MIN6 insulin promoter-GFP reporter; hits give high values; z-score at 5 µM; hit rate 0.3% among 190,000;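 active = z-score above 3 at 5 µM with at least 500 cells counted in the well; inconclusive = wells under 500 cells, flagged as cytotoxic or low count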
# WT yeast gro inh = growth inhibition of WT strain, primary screen, mitochondrial fusion inhibitor project, WT and mutant strains, chemical genetic; mitochondrial fusion phenotypic screen; inhibition, % at 10 µM; hit rate 2.1% among 190,000; in the data active = inhibition above about 58%; tested in S. cerevisiae
# ROMK mod = ROMK potassium channel modulators, primary screen, cell-based, thallium flux, MLSMR library | Tet-inducible ROMK, thallium flux fluorescence; actives lie on both sides | hit rate 2% among 130,000 | AID 1918, 2009 | B-score at 10 µM | ATP-sensitive inward rectifier potassium channel 1 (Homo sapiens), P48048;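 active = signal ratio slope over the read window, or its plate-corrected B-score, at least 3 SD from the plate mean, either direction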;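 note: B-score of the F/F0 ratio slope over 7 to 12 s after thallium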
# Target sequence (P48048 whole entry, looked up): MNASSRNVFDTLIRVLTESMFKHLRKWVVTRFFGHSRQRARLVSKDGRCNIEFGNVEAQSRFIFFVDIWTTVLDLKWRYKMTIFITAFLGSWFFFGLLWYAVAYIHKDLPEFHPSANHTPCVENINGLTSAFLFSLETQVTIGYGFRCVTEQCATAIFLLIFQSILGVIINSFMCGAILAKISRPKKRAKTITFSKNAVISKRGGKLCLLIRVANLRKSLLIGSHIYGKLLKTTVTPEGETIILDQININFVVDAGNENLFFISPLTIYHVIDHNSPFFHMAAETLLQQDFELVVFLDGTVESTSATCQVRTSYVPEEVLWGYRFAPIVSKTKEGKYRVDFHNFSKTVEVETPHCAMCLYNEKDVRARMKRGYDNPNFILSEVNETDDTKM
# Numbers stand for hits; i = inactive; ? = inconclusive; nt = not tested or not shown.
SMILES,INS promoter inh,Cl transport mod,L major viab,Ins promoter up,WT yeast gro inh,ROMK mod
COc1ccc(F)cc1C(=O)C1CCCN(Cc2cccn2-c2ccccn2)C1 (stereo not given),nt,i,63,i,i,i
CC(C)[C@H](NC(=O)c1ccco1)C(=O)OCC(=O)N1CCc2ccccc21,i,nt,i,i,i,i
O=C(COC(=O)C12CC3CC(CC(C3)C1)C2)NC12CC3CC(CC(C3)C1)C2,i,i,i,i,80,nt
CCc1nnc(NC(=O)CCN(c2cc(C)cc(C)c2)S(=O)(=O)c2ccc(Cl)cc2)s1,nt,i,79,i,i,nt
COC(=O)c1ccc(OC(=O)c2cccs2)cc1,i,i,i,i,i,i
O=C(Cn1cccc1)N1CCN(C(c2ccccc2)c2ccccc2)CC1,i,i,i,i,i,i
CCCCc1ccc(S(=O)(=O)NC2CCS(=O)(=O)C2)cc1 (stereo not given),nt,i,nt,i,nt,nt
O=C(NC1CCCCC1)C(=S)NCCc1ccccc1,nt,i,i,i,i,i
CCN(CC)CCNCc1ccc(Br)cc1OCC(=O)NCc1ccccc1,nt,i,i,i,i,nt
O=C(CCCn1c(=S)[nH]c2cc3c(cc2c1=O)OCO3)N1CCN(c2ccc(Cl)cc2)CC1,i,i,56,i,i,nt
O=C(CSc1nc(-c2ccccc2)nn1C(=O)c1ccccc1)Nc1cccc([N+](=O)[O-])c1,i,i,i,nt,i,nt
Cc1nc2ccccc2c(=O)n1/N=C/c1ccc([N+](=O)[O-])o1,nt,i,nt,i,nt,nt
COc1ccc(NC(=S)NCCCN2CCCC2)cc1Cl,nt,i,i,i,i,i
Cc1nc2cc(C(F)(F)F)ccc2n1C,75,i,i,i,i,i
CC1CCCC(C)N1C(=O)CSc1nnc(COc2cccc3cccnc23)o1 (stereo not given),i,i,i,i,i,i
CCC(CC)C(=O)OCC(=O)NC12CC3CC(CC(C3)C1)C2,i,nt,i,i,i,i
O=C(CCSc1ccc(Cl)cc1)NC12CC3CC(CC(C3)C1)C2,i,i,i,i,83,i
Cc1ccc2c(c1)S/C(=C/c1ccc[n+](CCO)c1)N2C,i,i,81.6,nt,i,i
N/C(=N\OC(=O)CSc1ccccc1)c1ccc([N+](=O)[O-])cc1,i,i,64.0,i,i,nt
CCCCn1c(N)c(N(CCC(C)C)C(=O)COC(=O)c2ccccc2)c(=O)[nH]c1=O,nt,i,i,i,i,i
Cc1ccc2nc(-c3ccc(SCC(=O)Nc4nnc(C)s4)nc3)[nH]c2c1,nt,i,i,i,i,nt
CC(=O)N(Cc1cccs1)Cc1cc2ccc(C)c(C)c2nc1Cl,i,i,i,i,i,i
O=C(O)c1ccc(NC(CSCc2cccc(F)c2)C(=O)O)c([N+](=O)[O-])c1 (stereo not given),i,nt,i,i,i,i
Cc1cccc(C)c1Nc1nnc(SCC(=O)NC2CCS(=O)(=O)C2)s1 (stereo not given),i,i,i,i,i,i
COc1cccc2sc(NC(=O)c3ccc(Br)s3)nc12,i,i,i,i,i,i
SMILES,INS promoter inh,Cl transport mod,L major viab,Ins promoter up,WT yeast gro inh,ROMK mod
N#CC1=C(N)OC2=C(C(=O)CCC2)[C@]12C(=O)N(CC(N)=O)c1ccccc12,i,i,i,i,i,i
CCOc1ccc(C(=O)/C=C/c2cc(OC)c(OC)c(OC)c2)cc1,nt,i,i,i,i,nt
COc1ccccc1-c1cc(C(F)(F)F)nc(NCc2cccs2)n1,i,i,i,i,65,i
CCOc1ccc(CN(C(=O)c2oc3cc(C)ccc3c2C)C2CCS(=O)(=O)C2)cc1 (stereo not given),66,nt,i,i,i,i
COC(C#CCCN(C)C)(c1ccccc1)c1ccccc1,nt,i,99.6,i,i,i
Cc1cccc(C)c1N1C(=O)C2ON(c3ccccc3)C(c3ccncc3)C2C1=O (stereo not given),nt,nt,i,i,i,i
Cc1ccc(C)c2[nH]c(=O)c(C(c3nnnn3Cc3ccccc3)N3CCc4ccccc4C3)cc12 (stereo not given),i,i,73.4,i,i,i
CCn1cc(C2=NC(C)CO2)c2ccccc21 (stereo not given),83.9,i,i,nt,nt,i
CCCCCn1c(=O)[nH]c2cc(C(=O)NCCCN3CCC(C)CC3)ccc2c1=O,nt,i,58,i,i,nt
S=c1[nH]nc(C(c2ccccc2)C2CCCCC2)o1 (stereo not given),nt,i,nt,i,nt,i
O=C(/C=C/c1ccccc1[N+](=O)[O-])NCCN1C(=O)S/C(=C\c2ccc(F)cc2)C1=O,i,i,i,nt,i,i
Cc1ccc(CSCC(=O)N2CCN(Cc3ccc4c(c3)OCO4)CC2)cc1,i,i,59,nt,i,i
Oc1ccc(/C=N/Nc2cc(N3CCCC3)nc(N3CCCC3)n2)cc1O,i,i,99,i,i,i
CCC1C/C(=C\c2cccnc2)C(=O)/C(=C/c2cccnc2)C1 (stereo not given),i,i,100,i,64,-4.3
O=c1c2c(nc3c(-c4ccccc4)c[nH]n13)CCCC2,i,2.76,73.7,i,i,nt
COc1ccccc1N1CCN(C(=O)CCN2C(=O)c3cccc4cccc(c34)C2=O)CC1,nt,i,i,i,i,i
O=C1c2ccccc2C(=O)N1CC1=NCCc2ccccc21,i,i,i,i,i,i
O=C(c1cccc([N+](=O)[O-])c1)N1CCCC(C(=O)N2CCCCCC2)C1 (stereo not given),nt,i,nt,i,nt,nt
Cc1cccc2sc(NNC(=O)c3ccc(S(=O)(=O)N4CCCC(C)C4)cc3)nc12 (stereo not given),65.0,i,95.9,i,i,i
CC1=NN(c2ccc([N+](=O)[O-])cc2)C(=O)/C1=C\N(C)C,i,i,i,nt,65.4,i
CCOC(=O)C1=C(O)c2ccccc2C(=O)/C1=C\c1ccc(C)cc1,i,3.3,i,i,i,nt
CCCCCOc1ccc(NC(=O)CSc2cccc3cccnc23)cc1,i,5.4,i,i,i,nt
O=C(NCCc1c[nH]c2ccccc12)C(=O)NCC(c1ccco1)N1CCN(c2ccccc2F)CC1 (stereo not given),i,i,76,i,i,i
O=S(=O)(N1CCOCC1)n1c(Cc2ccccc2)nc2ccccc21,70.4,i,i,i,i,nt
C(=C\c1ccccc1)/CN1CCN(c2ncnc3c2oc2ccccc23)CC1,i,nt,57,?,67,i
SMILES,INS promoter inh,Cl transport mod,L major viab,Ins promoter up,WT yeast gro inh,ROMK mod
CCC(CC)C(=O)Nc1nnc(SCC(=O)N2CCN(c3ccccc3OC)CC2)s1,i,i,i,i,i,nt
COC(=O)[C@H](C)NC(=O)/C=C/c1ccc(OC)cc1,nt,i,i,i,i,nt
Cc1ccc(C(=O)Nc2ccc(C(F)(F)F)n(C)c2=O)cc1,i,i,i,i,i,i
CCc1ccc(NC(=S)NCc2ccccc2)cc1,nt,i,i,nt,70,i
COc1ccc2[nH]c(C)c(CCNC(=S)Nc3cc(C)ccc3C)c2c1,i,i,i,i,i,i
S=c1[nH]nc(-c2ccccc2)c2ccccc12,nt,nt,i,i,i,i

# High-throughput results (PubChem)
